The list is not random: actives were taken first. Their share in the collection is about 1.8%.
GSTO1 inh: inhibitors of recombinant GSTO1, primary screen, counter-screen for RBBP9 inhibitor project, biochemical, fluorescence polarization; Glutathione S-transferase omega-1 (Homo sapiens), P78417; activity-based probe fluorescence polarization; inhibition, % at 5.96 µM; actives 1.1% (n = 300,000); AID 1974, 2009;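 active = inhibition above the campaign mean inhibition plus 3 SD, cut at about 35% in these data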
PME-1 inh: PME-1 inhibitors via competitive probe labeling, primary screen, biochemical, fluorescence polarization, FP-Rh probe, HTS; recombinant PME-1; inhibition, % at 5.9 µM; actives 0.53% (n = 320,000);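 active = inhibition above the campaign mean of all compounds plus 3 SD, cut at about 26% in these data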;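 also: competitive labeling of PME-1 active site by serine hydrolase directed probe; inhibitors block probe labeling so polarization falls and inhibition rises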
LYPLA1 inh: LYPLA1 inhibitors, primary screen, counter-screen for PME1 inhibitor project, biochemical, fluorescence polarization, FP-Rh probe ABPP; recombinant LYPLA1; AID 2174, 2009; actives 0.16% (n = 320,000); inhibition, % at 5.9 µM;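 active = inhibition above the mean of all tested compounds plus 3 SD, set per campaign, cut at about 14% in these data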;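 also: inhibitors block serine hydrolase probe labeling of LYPLA1 so polarization falls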
Fam108B counter: mouse Fam108B serine hydrolase inhibitors, primary screen, counter-screen for RBBP9 inhibitor project, biochemical, fluorescence polarization; recombinant Fam108B, FP-Rh probe fluorescence polarization; inhibition, % at 9.51 µM; actives 0.33% (n = 300,000);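 active = inhibition above the screen mean inhibition plus 3 SD, computed separately per campaign, cut at about 18% in these data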;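 also: inhibitors lower polarization as less probe binds the enzyme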
PAD4 inh: human PAD4 inhibitors, primary screen, biochemical, fluorescence polarization, 1536-well format; inhibition, % at 6.36 µM; Protein-arginine deiminase type-4 (Homo sapiens), Q9UM07; recombinant PAD4, RCA probe fluorescence polarization; actives 0.41% (n = 330,000);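 active = percent inhibition above a cutoff equal to the mean of all tested compounds plus 3 SD, cut at about 15% in these data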
Target sequence (Q9UM07 whole entry, looked up): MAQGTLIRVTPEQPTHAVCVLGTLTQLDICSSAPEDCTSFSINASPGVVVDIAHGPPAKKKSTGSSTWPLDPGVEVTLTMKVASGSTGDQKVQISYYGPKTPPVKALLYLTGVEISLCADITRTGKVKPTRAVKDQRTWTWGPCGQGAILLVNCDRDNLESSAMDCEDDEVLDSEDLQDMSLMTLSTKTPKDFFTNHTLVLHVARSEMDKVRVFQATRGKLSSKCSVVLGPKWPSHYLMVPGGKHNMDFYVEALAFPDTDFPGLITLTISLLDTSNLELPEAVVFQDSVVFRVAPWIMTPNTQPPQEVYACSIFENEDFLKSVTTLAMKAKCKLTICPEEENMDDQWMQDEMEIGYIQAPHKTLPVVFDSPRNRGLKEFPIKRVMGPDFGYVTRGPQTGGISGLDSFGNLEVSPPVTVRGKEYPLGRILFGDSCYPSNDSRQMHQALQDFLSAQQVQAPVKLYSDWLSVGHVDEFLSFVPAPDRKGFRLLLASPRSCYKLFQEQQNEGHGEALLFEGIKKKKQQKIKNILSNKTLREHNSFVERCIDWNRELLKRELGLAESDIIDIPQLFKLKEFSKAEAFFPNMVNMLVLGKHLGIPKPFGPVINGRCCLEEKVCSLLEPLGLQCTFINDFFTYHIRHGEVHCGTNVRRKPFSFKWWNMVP
LYPLA2 inh: LYPLA2 inhibitors, primary screen, counter-screen for PME1 inhibitor project, biochemical, fluorescence polarization, FP-Rh probe ABPP. Acyl-protein thioesterase 2 (Homo sapiens), O95372. recombinant LYPLA2. inhibition, % at 5.9 µM. actives 0.38% (n = 320,000). AID 2177, 2009;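 active = inhibition above the screen-wide mean plus 3 SD, limit set per campaign, cut at about 26% in these data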
PAD4 confirm: human PAD4 inhibitors, confirmation, biochemical, fluorescence polarization. recombinant PAD4, RCA probe fluorescence polarization. actives 28% (n = 1,200). shares compounds with PAD4 inh. AID 488796, 2010. inhibition, % at 6.36 µM;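 active = mean inhibition across replicates above the hit cutoff set by the earlier primary screen, cut at about 15% in these data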;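 also: inhibitors block active-site labeling by the probe so polarization falls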
Large screens that a line does not name were inactive (follow-up assays come after a bar, where shown).

Cc1c(C(=O)Oc2ccc(-c3cnc4ccccc4n3)cc2)cccc1[N+](=O)[O-]	PAD4 inh 62 | PAD4 confirm 57
COc1ccc(/C=C2\N=C(SC)SC2=O)cc1OC	none
CCCCC(=O)NNC(=S)NC(=O)c1ccc(C)cc1	none
COc1ccccc1N1CCN(C(=O)CCC(=O)N2CCN(c3ccccc3OC)CC2)CC1	none
O=C(Nc1nc(=O)c2ccccc2s1)c1ccccc1	PAD4 inh 24 | PAD4 confirm inactive
O=C1CCCC(O)=C1N=Nc1cccc(C(=O)O)c1	none
Cc1ccc(S(=O)(=O)CCSc2cccc(C(=O)Nc3ccccc3C(=O)O)c2)cc1	PME-1 inh 36, PAD4 inh 19 | PAD4 confirm 36
Cc1cc2cc(CNS(=O)(=O)c3ccccc3)ccc2n1C	PAD4 inh 18 | PAD4 confirm inactive
COc1cc(SSc2cc(OC)cc([N+](=O)[O-])c2N)c(N)c([N+](=O)[O-])c1	none
O=C(O)c1ccccc1SSc1ccccc1C(=O)O	PAD4 inh 45 | PAD4 confirm 38
O=C(CSc1nnc(-c2ccccn2)n1Cc1ccco1)c1ccccc1	none
CCc1nnc(NS(=O)(=O)c2ccc(NC(=O)c3ccc(C#N)cc3)cc2)s1	none
Cn1nnnc1SCC(=O)N1CCN(S(=O)(=O)c2ccc(Cl)cc2)CC1	PAD4 inh 17 | PAD4 confirm inactive
CN1CCN(c2cc(N3CCN(C(=O)c4ccco4)CC3)c3c4c(onc24)-c2ccccc2C3=O)CC1	none
Cc1cc(C)c(C)c(S(=O)(=O)N2CCC(C(=O)N3CCCC3)CC2)c1C	PAD4 inh 58 (no result: GSTO1 inh, Fam108B counter) | PAD4 confirm inactive
COCCNCc1ccccc1[N+](=O)[O-]	none
COc1ccccc1-c1nc(C(=O)NCC2CCCO2)cc2c1[nH]c1ccccc12 (centres undefined)	PAD4 inh 37 | PAD4 confirm 33
CCOC(=O)C1=C(COC(=O)c2ccc([N+](=O)[O-])s2)NC(=O)NC1C (centres undefined)	PAD4 inh 26 (no result: GSTO1 inh, PME-1 inh, LYPLA1 inh, Fam108B counter, LYPLA2 inh) | PAD4 confirm 17
CCOC(=O)C1CCN(c2nc3ccccc3nc2C(C#N)C(=O)OC(C)C)CC1 (centres undefined)	PAD4 inh 17 | PAD4 confirm inactive
COc1ccc(C)cc1N(C(=O)c1ccccc1F)c1nc2ccccc2s1	PAD4 inh 29 | PAD4 confirm 29
Cc1cccc(CN2CCN(c3nc4nonc4nc3NC3CC3)CC2)c1	PAD4 inh 28 | PAD4 confirm inactive
Cc1ccccc1NC(=S)N(CCN(C)C)C(C)c1cccnc1 (centres undefined)	none
CCCN(Cc1nnc(-c2cccs2)o1)C(=O)c1cccc(S(=O)(=O)N2CCOCC2)c1	none (no result: GSTO1 inh, Fam108B counter)
CCCC(=O)Nc1ccc(Br)c(Cl)c1	PAD4 inh 15 | PAD4 confirm inactive
CCOC(=O)CN(C(=O)COc1nc(-c2ccccc2)cc(C)c1C#N)c1ccccc1C	PAD4 inh 20 | PAD4 confirm inactive
O=C(Nc1ncn[nH]1)c1cc(S(=O)(=O)Nc2cccc(C(F)(F)F)c2)ccc1Cl	none
O=C(CS)Nc1ccc2ccccc2c1	PAD4 inh 28 | PAD4 confirm inactive
COc1cc(-c2nc(C(=O)NCC3CCCO3)cc3c2[nH]c2ccccc23)cc(OC)c1OC (centres undefined)	PAD4 inh 33 | PAD4 confirm 38
CCCC1=C(C(=O)OCC)C(c2c(C)nn(-c3ccccc3)c2Cl)C(C#N)=C(N)O1 (centres undefined)	none
Cc1ccc(NC(=O)CN2C(=O)NC(C)(CC(C)C)C2=O)c(Br)c1 (centres undefined)	none (no result: GSTO1 inh, PME-1 inh, LYPLA1 inh, Fam108B counter, LYPLA2 inh)
O=C(Cn1cnc2c(OCc3ccccc3)ncnc21)NCC1CCCO1 (centres undefined)	none (no result: GSTO1 inh, PME-1 inh, LYPLA1 inh, Fam108B counter, LYPLA2 inh)
O=C(N/N=C\c1ccc(-c2ccccc2[N+](=O)[O-])o1)C1COc2cc3ccccc3cc2O1 (centres undefined)	PAD4 inh 17 | PAD4 confirm inactive
CC(CCc1ccccc1)NC(=O)c1cccc(F)c1 (centres undefined)	none
COc1ccc(NC(=O)c2cccc(NC(=O)c3ccccc3)c2)cc1	none
CCC(=O)Oc1ccc(-c2cnc3ccccc3n2)cc1	PAD4 inh 20 | PAD4 confirm inactive
Cc1ccc(C(=O)Nc2nc3ccccc3c(=O)s2)cc1	PAD4 inh 15 | PAD4 confirm inactive
COc1ccc(Cl)cc1NC(=O)C1(c2cccs2)CCOCC1	none
COc1cc(C=O)ccc1OCc1ccncc1	PAD4 inh 28 | PAD4 confirm inactive
CCC(NC(=O)NCc1ccccc1)(C(F)(F)F)C(F)(F)F	none
CC/C(=C\C(=O)c1ccncc1)Nc1ccc(O)cc1	PAD4 inh 77 | PAD4 confirm inactive
O=C(Cn1nc2n(c1=O)-c1ccccc1SC2)N/N=C/c1cccs1	none
COc1ccc(-c2cc(C(=O)N3CCCCCC3)c3ccccc3n2)c(OC)c1	PAD4 inh 16 | PAD4 confirm 49
CCOC(=O)c1sc(Nc2ccc(OCC)cc2)nc1C	none
CC12CCC(C(=Nc3ccc(N=C4C(=O)C5(C)CCC4C5(C)C)cc3)C1=O)C2(C)C	PAD4 inh 45 | PAD4 confirm inactive
CCOc1ccc(S(=O)(=O)Nc2ncn[nH]2)cc1	none
NC(=O)c1oc2ccccc2c1NC(=O)C1CC(=O)N(c2ccccc2)C1 (centres undefined)	PAD4 inh 18 | PAD4 confirm 27
CC1CCCN(C(=O)c2cc(F)c(F)cc2Cl)C1 (centres undefined)	none
C=CCn1c(=S)sc2c(=O)[nH]cnc21	none
O=c1cccc(-c2ccccc2)[nH]1	none
COc1ccc2c(c1OC)C(=O)OC2N1C(=O)CC[C@H]1C(=O)NCC1CCCO1 (some centres undefined)	none
COc1ccc(C(=O)CC(c2ccccc2)S(=O)(=O)c2ccc(C)cc2)cc1 (centres undefined)	none
Cc1cc2cc(CNC(=O)c3ccc(S(=O)(=O)N4CCCCC4)cc3)ccc2n1C	PAD4 inh 31 | PAD4 confirm inactive
CCC(CN(C)C)Oc1cc(NCc2ccccc2)c2ncn(C(C)C)c2c1 (centres undefined)	PAD4 inh 38 (no result: GSTO1 inh, PME-1 inh, LYPLA1 inh, Fam108B counter, LYPLA2 inh) | PAD4 confirm inactive
Cc1ccc(C(NC(=O)Nc2ccccn2)C(Cl)(Cl)Cl)cc1F (centres undefined)	PAD4 inh 26 | PAD4 confirm inactive
CCOc1ccc(N2C(=O)Nc3ccccc3C2(O)C(=O)NCc2ccc3c(c2)OCO3)cc1 (centres undefined)	none

High-throughput results: PubChem, The Scripps Research Institute Molecular Screening Center
